From PubChem BioAssay (NCATS)
Records with an inconclusive call do not appear. Entries that show only a call come without a potency. The source made the active and inactive calls. Calls come from the whole dose curve; as a rule, active = well fitted inhibition curve with a large enough effect; inconclusive = small, poorly fitted or top-dose-only effect; inactive = flat fitted curve, though single readings scatter.

Columns and labels:
Experiment in all cases: qHTS profiling for inhibitors of Plasmodium falciparum proliferation (AID 504749); note: nearly all actives have a fitted effect of over 60% in size
Settings in all cases: P. falciparum in erythrocytes, SYBR Green DNA, 72 h; series mostly up to 28.7 µM
CP211 = system: CP211
Procedure, shortened: (§1)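 Infected RBCs, 0.3% parasitemia/2.5% Hct final; cpd 72 h, 37 C, 5% CO2; lysis buffer with saponin/triton/SYBR Green I, o/n RT dark; FI 485/535; norm. to artemisinin (0.29 uM) and DMSO.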

CP217 = system: CP217
Procedure, shortened: as §1

CP237 = system: CP237
Procedure, shortened: as §1

CP238 = system: CP238
Procedure, shortened: as §1

CP247 = system: CP247
Procedure, shortened: as §1

CP252 = system: CP252
Procedure, shortened: as §1

CP260 = system: CP260
Procedure, shortened: as §1

CP262 = system: CP262
Procedure, shortened: as §1

CP269 = system: CP269
Procedure, shortened: as §1

CP286 = system: CP286
Procedure, shortened: as §1

CP291 = system: CP291
Procedure, shortened: as §1

CP250 = system: CP250
Procedure, shortened: as §1

CP256 = system: CP256
Procedure, shortened: as §1

CP266 = system: CP266
Procedure, shortened: as §1

CP215 = system: CP215
Procedure, shortened: as §1

CP265 = system: CP265
Procedure, shortened: as §1

CP268 = system: CP268
Procedure, shortened: as §1

CP297 = system: CP297
Procedure, shortened: as §1

CP201 = system: CP201
Procedure, shortened: as §1
Potency is the fitted concentration of half-maximal effect.

Fc1ccc(C(OCCN2CCN(CCCc3ccccc3)CC2)c2ccc(F)cc2)cc1
Potency (CP211): 13.5 µM (active)
Potency (CP217): 8.91 µM (active)
Potency (CP237): 10 µM (active)
Potency (CP238): 12.6 µM (active)
Potency (CP247): 10 µM (active)
Potency (CP252): 11.2 µM (active)
Potency (CP260): 10 µM (active)
Potency (CP262): inactive
Potency (CP269): 15.1 µM (active)
Potency (CP286): 11.2 µM (active)
Potency (CP291): 10.7 µM (active)

CC(CCc1ccccc1)NC(C)C(O)c1ccc(O)cc1 (stereo not drawn)
Potency (CP217): inactive
Potency (CP237): 5.62 µM (active)
Potency (CP250): inactive
Potency (CP252): inactive
Potency (CP256): inactive
Potency (CP262): inactive
Potency (CP266): inactive

CC(=O)Nc1cc([As](=O)(O)O)ccc1O
Potency (CP211): inactive
Potency (CP215): inactive
Potency (CP217): inactive
Potency (CP237): inactive
Potency (CP238): inactive
Potency (CP247): inactive
Potency (CP250): inactive
Potency (CP252): inactive
Potency (CP256): inactive
Potency (CP260): inactive
Potency (CP262): inactive
Potency (CP265): inactive
Potency (CP266): inactive
Potency (CP268): inactive
Potency (CP269): inactive
Potency (CP286): inactive
Potency (CP291): inactive
Potency (CP297): inactive

Cc1cccc(C)c1NC1=NCCCS1
Potency (CP237): 7.08 µM (active)
Potency (CP247): inactive
Potency (CP250): inactive
Potency (CP266): inactive

CC(C)=CC1C(C(=O)OCc2cccc(Oc3ccccc3)c2)C1(C)C (stereo not drawn)
Potency (CP201): inactive
Potency (CP211): inactive
Potency (CP215): inactive
Potency (CP217): inactive
Potency (CP237): inactive
Potency (CP238): inactive
Potency (CP247): inactive
Potency (CP250): inactive
Potency (CP252): inactive
Potency (CP256): inactive
Potency (CP262): inactive
Potency (CP265): inactive
Potency (CP266): inactive
Potency (CP268): inactive
Potency (CP269): inactive
Potency (CP291): inactive
Potency (CP297): inactive

C=C(C)[C@H]1Cc2c(ccc3c2O[C@@H]2COc4cc(OC)c(OC)cc4[C@@H]2C3=O)O1
Potency (CP201): inactive
Potency (CP211): inactive
Potency (CP215): inactive
Potency (CP217): inactive
Potency (CP237): inactive
Potency (CP238): inactive
Potency (CP247): inactive
Potency (CP250): inactive
Potency (CP252): inactive
Potency (CP256): inactive
Potency (CP260): inactive
Potency (CP265): inactive
Potency (CP266): inactive
Potency (CP268): inactive
Potency (CP286): inactive
Potency (CP297): inactive
